Hit rate of the full screen: of about 320,000 compounds, about 7,600 (2.4%) were called active. A call without a number means that no potency is given here. Another 3% or so got no clear call; they are omitted. Calls come from the whole dose curve; as a rule, active = well fitted activation curve with a large enough effect; inconclusive = small, poorly fitted or top-dose-only effect; inactive = no such curve, though single readings can be large or run the other way. Many of the other results were omitted from the sample, so actives are more common in it than they were.
Test: qHTS Assay for NPC1 Promoter Activators; note: nearly all actives have a fitted effect of over 60% in size
Settings: Huh7 NPC1 promoter luciferase reporter, 24 h; series mostly up to 9.22 µM
Description: NIH Chemical Genomics Center [NCGC] NIH Molecular Libraries Probe Production centers Network [MLPCN] MLPCN Grant: MH089375-01A1 Assay Submitter (PI): Yiannis A. Ioannou NCGC Assay Overview: Niemann Pick Type C (NPC) is a rare neurodegenerative lipidosis that is characterized by lipid storage in the endosomal/lysosomal system. Treatment modalities for this devastating disease are currently non-existent due to the severe obstacles associated with accessing the central nervous system with proteins or genes. The majority of mutations causing NPC disease are missense mutations that are distributed throughout the length of the NPC1 protein, with the most prevalent being the I1061T allele. Although NPC1 mutant proteins may be functional, they are typically trapped in the ER due to misfolding. […] We have developed and optimized a cell based luciferase reporter assay in 1536 well format for the identification of up-regulators of the mutant NPC1 promoter.
The NPC1 promoter is cloned in front of the luciferase reporter gene, therefore NPC promoter activation results in luciferase expression. Frozen stock of the NPC1 promoter transfected Huh7 cells were obtained from the laboratory of Dr. Yiannis Ioannou (The Mount Sinai School of Medicine, New York, NY). Cells were propagated and maintained at NCGC in medium containing RPMI-1640 supplemented with 10% FBS, 2mM L-glutamine, and 50ug/ml penicillin/streptomycin. Cells were harvested in and plated for assays in OP-MEM I reduced-serum medium supplemented with 10% FBS. The Amplite luciferase reporter gene assay kit was purchased from ABD Bioquest and prepared/stored according to manufacturers recommendations. qHTS Assay Setup: 1.#Dispensed 5ul of Huh7 cells stably expressing NPC1-luciferase at a density of 1500 cells per well 1536-well plates. 2.#Incubate cells at 37C, 5% CO2, and 95% humidity for 2 hours. 3.#Transferred 23nl per well of compound in DMSO solution. 4.#Incubated at 37C, 5% CO2, and 95% humidity for 24 hours. 5.#Dispensed 3ul per well of Amplite reagent(ABD Bioquest) per well. 6.#Incubate at ambient for 10 minutes. 7.#Read using the luminescence protocol on the ViewLux plate reader (Perkin Elmer).
Potency is the fitted concentration of half-maximal effect.

| Compound | Potency |
| --- | --- |
| COc1cccc(-c2cc(C(=O)N3CCN(c4ccccc4OC)CC3)no2)c1 | inactive |
| Cc1ccc(NC(=O)O/N=C/c2cccc([N+](=O)[O-])c2)cc1 | inactive |
| O=C(CNC(=O)c1ccccc1F)c1ccc(Br)cc1 | 398 nM (active) |
| COc1ccc(Cc2nc3ccc(C(=O)NCC4CCOCC4)cc3o2)cc1OC | inactive |
| CC(C)c1ccc(Nc2nnc(SCC(=O)c3nnc(-c4ccccc4)o3)s2)cc1 | 3980 nM (active) |
| COc1cccc(N2CCN(CC(=O)Nc3ccnn3C3CCCC3)CC2)c1 | inactive |
| CC(NC(=O)c1ccc(S(=O)(=O)Nc2ccccc2)cc1)c1ccc(S(N)(=O)=O)cc1 (centres undefined) | inactive |
| COc1ccc(NS(=O)(=O)c2cc(NC(=O)COc3ccccc3F)ccc2OC)cc1 | inactive |
| Cc1ccc(Nc2nc(N3CCOCC3)nc(N3CCOCC3)n2)cc1Cl | inactive |
| C=C(C)CNc1cc(S(=O)(=O)N2CCOCC2)ccc1Oc1ccccc1 | inactive |
| CN(C(=O)CSc1nnc(-c2n[nH]c3ccccc23)o1)c1ccccc1 | inactive |
| COc1ccccc1N1CCN(/N=C/c2ccc(O)cc2O)CC1 | 2820 nM (active) |
| COCCn1c(C)cc(C(=O)CSc2nnc(C3CC3)n2C2CC2)c1C | inactive |
| CCOc1ccc(OCC(=O)OC(C)C(=O)NC2CCCCC2C)cc1 (centres undefined) | inactive |
| COC(=O)CSc1nnc(-c2cccnc2)o1 | inactive |
| Cc1ccc(C)c(NC(=O)C(c2ccccc2)N2CCN(CC(=O)NC3CC3)CC2)c1 (centres undefined) | inactive |
| O=C1Cc2cc(S(=O)(=O)Nc3cccc(F)c3)ccc2N1 | inactive |
| CC(C(=O)N(C)CC(=O)Nc1ccccc1C(F)(F)F)N1C(=O)c2ccccc2C1=O (centres undefined) | inactive |
| CCCn1c(=O)c(C(=O)Nc2cc(C)ccn2)c(O)c2ccccc21 | inactive |
| COc1ccc(C(=O)COC(=O)c2ccc([N+](=O)[O-])s2)cc1OC | inactive |
| COc1ccc(/C=N/Nc2nc(-c3ccc(C)cc3)c(C#N)c(=O)[nH]2)cc1 | inactive |
| COc1cccc(/C=C/c2ccc3ccccc3n2)c1OC(C)=O | 1000 nM (active) |
| CNS(=O)(=O)c1ccc(C(=O)NCC(=O)NCCc2ccc3c(c2)OCCO3)cc1 | inactive |
| O=C(CC1C(=O)NCCN1CC(c1ccccc1)c1ccccc1)NCC1CCOCC1 (centres undefined) | inactive |
| Nn1c(SCC(=O)Nc2nccs2)nnc1-c1ccco1 | inactive |
| N#Cc1ccccc1S(=O)(=O)N1CCN(C(=O)c2cc(-c3ccccc3)nn2-c2ccccc2)CC1 | inactive |

| Compound | Potency |
| --- | --- |
| COC(=O)C1=C(C)NC(=S)NC1c1ccc(OCC(=O)N2CC(C)OC(C)C2)c(OC)c1 (centres undefined) | inactive |
| COc1ccccc1C(=O)NCC(=O)NCCSc1ccc(Br)cc1 | inactive |
| c1ccc(-n2nc3ccccc3n2)cc1 | inactive |
| Cc1noc(C)c1C(=O)NCC1COc2ccccc2O1 (centres undefined) | inactive |
| CCOC(=O)CSc1nnc(-c2cccc(Br)c2)o1 | inactive |
| CCNc1nc(-c2cc3ccccc3o2)cs1 | 2820 nM (active) |
| COc1cc(F)c(C2=CC(=O)CC(C)(C)C2)cc1F | inactive |
| CC(C)CC(=O)NC(=S)NCc1ccccc1 | inactive |
| O=C(Nc1ccc(O)cc1)c1ccc(NC(=O)c2ccco2)cc1 | inactive |
| COc1cc(C(=O)N2C(=O)c3cccc(N)c3C2=O)cc(OC)c1OC | inactive |
| CCCCn1c(N)c(N(CCC(C)C)C(=O)COC(=O)c2ccc(CC)cc2)c(=O)[nH]c1=O | inactive |
| COc1cc(C(=O)NNC(=O)CN2C(=O)NC3(CCCC3)C2=O)cc(OC)c1OC | inactive |
| COc1cc(C(c2c(NC(=O)c3ccco3)sc(C)c2C)N2CCOCC2)cc(OC)c1OC (centres undefined) | inactive |
| O=C(Nc1ccc2oc(-c3ccc4ccccc4c3)nc2c1)c1cccs1 | 891 nM (active) |
| Cn1c(-c2ccc(F)cc2)cc2onc(-c3ccccc3Cl)c2c1=O | 1580 nM (active) |
| CC(=O)Nc1cccc(C(=O)OCC(=O)c2ccc3c(c2)OCO3)c1 | 316 nM (active) |
| Cn1c(-c2ccc(C(F)(F)F)cc2)cc2onc(-c3ccccc3)c2c1=O | 398 nM (active) |
| COC(=O)CSc1nc2ccccc2c(=O)n1Cc1ccccc1 | inactive |
| COc1cccc(-n2c(SCC(=O)NC3CCS(=O)(=O)C3)nc3ccccc3c2=O)c1 (centres undefined) | inactive |
| CC[C@@H]1Cc2cc(O)ccc2C2=C1c1ccc(O)cc1C[C@H]2CC | inactive |
| COc1ccccc1C(=O)NC(CCSC)C(=O)N1CCN(C(C)=O)CC1 (centres undefined) | inactive |
| Cc1ccc(Nc2nnc(SCC(=O)c3cc4ccccc4o3)s2)cc1C | inactive |
| COc1ccc(C(=O)/C=C/c2ccc(OC3CSC3)cc2)cc1 | inactive |
| Nc1ccc(-c2sc(N)nc2-c2ccccc2)cc1 | inactive |
| O=C(OCC(=O)N1CCCC1)c1ccc(Cl)nc1 | inactive |
| O=C(Nc1ccn(Cc2ccccc2)n1)c1cccc(F)c1 | 3980 nM (active) |

| Compound | Potency |
| --- | --- |
| Cc1cc(C)cc(OCC(=O)OCC(=O)NC2CCCC2)c1 | inactive |
| O=C(Nc1ccc(NC(=O)c2ccc3c(c2)OCO3)cc1)c1cccc(Cl)c1 | inactive |
| O=C(c1cc2ccccc2o1)N1CCN(S(=O)(=O)c2ccc(Cl)s2)CC1 | inactive |
| CC(C)(C)OC(=O)N[C@H](C(=O)OC(C)(C)C)c1ccc(Br)cc1 | inactive |
| COc1ccc(-c2c(-c3cc(OC)cc(OC)c3)n(C)c3ccc(-c4ccn[nH]4)cc23)cc1 | inactive |
| CC(C)Oc1ccc(C(=O)NCC(=O)Nc2ccc3c(c2)CCC3)cc1 | inactive |
| COc1cccc(CNC(=O)CN2C(=O)NC(Cc3ccccc3)(c3ccccc3)C2=O)c1 (centres undefined) | inactive |
| O=C(N/N=C/c1ccc([N+](=O)[O-])cc1)c1c[nH]c2ccccc12 | inactive |
| O=C(c1ccc(F)cc1)n1cc(C(=S)N2CCOCC2)c2ccccc21 | inactive |
| Cc1ccc(CNC(=O)c2cc(-c3ccccc3C)n(CC3CC(c4cccc([N+](=O)[O-])c4)=NO3)n2)cc1 (centres undefined) | inactive |
| c1ccc(-c2noc(-c3cccs3)n2)nc1 | 398 nM (active) |
| Nc1ccc2nn(-c3ccc(Cl)cc3)nc2c1 | 447 nM (active) |
| O=C(CCCc1ccccc1)NCc1ccccc1 | inactive |
| CCn1c(=N)n(CC(=O)c2cccc(OC)c2)c2ccccc21 | 3550 nM (active) |
| COc1ccc2nc(NC(=O)c3ccc(Br)s3)sc2c1 | 3980 nM (active) |
| Cc1ccccc1-c1nc(C#N)c(NCc2ccco2)o1 | inactive |
| CCN(c1ccccc1)S(=O)(=O)c1cc(C(=O)NCc2ccccn2)ccc1C | inactive |
| C(=N/Nc1cc(N2CCOCC2)nc(N2CCOCC2)n1)/c1ccccc1 | inactive |
| CCOC(=O)C1=C(COC(=O)[C@H](C)NS(=O)(=O)c2ccccc2F)NC(=O)NC1C (some centres undefined) | inactive |
| COc1ccc2nc(NC3=NCN(CC4CCCO4)CN3)nc(C)c2c1 (centres undefined) | inactive |
| CN(C)C(CNC(=O)c1ccc(OCc2cn3ccccc3n2)cc1)c1ccco1 (centres undefined) | inactive |
| NS(=O)(=O)c1ccc(CCNC(=O)COC(=O)COc2cccc(C(F)(F)F)c2)cc1 | inactive |
| CCCCc1ccc(NC(=O)CN2C(=O)NC(Cc3ccccc3)C2=O)cc1 (centres undefined) | inactive |
| O=c1c2ccccc2ncn1/N=C/c1ccccc1 | 1000 nM (active) |
| CC1CCc2sc(C(=O)NCC(c3ccco3)N3CCCCC3)cc2C1 (centres undefined) | inactive |
| COCCCNC(=O)COc1cc(C)c(Cl)c(C)c1 | inactive |

| Compound | Potency |
| --- | --- |
| CCN1CCN(C(=O)CSc2ccc(C)cc2)CC1 | inactive |
| COc1ccc(C(=O)Nc2ccccc2C(=O)N/N=C/c2ccc(O)c(OC)c2)cc1 | inactive |
| Cc1c(C(C)CCCO)oc(=O)c2c1Oc1c(C)c(C(C)C[C@@H](C)O)oc(=O)c1C2 (some centres undefined) | inactive |
| CCCOc1ccc(C(=O)NCCc2ccccc2)cc1 | 447 nM (active) |
| O=C(Cn1c(-c2ccc(Cl)cc2)noc1=O)N1CCN(c2ccccc2F)CC1 | inactive |
| COc1ccc(C(=O)NCc2ccc(C)cc2)cc1S(=O)(=O)N1CCCC1 | inactive |
| O=C(Nc1nnc(SCc2ccc(Cl)cc2Cl)s1)C1COc2ccccc2O1 (centres undefined) | inactive |
| CCc1ccc(N(CC(=O)NCc2cccnc2)S(=O)(=O)c2ccccc2)cc1 | 2820 nM (active) |
| Cc1cc(C)c(C#N)c(SCC(=O)N(CC(C)C)C2CCS(=O)(=O)C2)n1 (centres undefined) | inactive |
| CC(C#N)(NC(=O)CN1CCN(S(=O)(=O)c2cc(C(F)(F)F)ccc2Cl)CC1)C1CC1 (centres undefined) | inactive |
| COCCn1c(=NC(=O)c2ccccc2[N+](=O)[O-])sc2cc(S(C)(=O)=O)ccc21 | inactive |
| O=C(Nc1nc(-c2ccc(-c3ccccc3)cc2)cs1)c1cnccn1 | inactive |
| CC(=O)Nc1ccc(NC(=O)CSc2nnnn2C2CCCCC2)cc1 | inactive |
| COC(=O)c1ccc(-c2c(-c3ccccc3)ncc3cc(OC)c(OC)cc23)cc1 | inactive |
| Cc1ccc(S(=O)(=O)NCCNC(C)c2ccc(Br)cc2)cc1 (centres undefined) | inactive |
| COC(=O)Cc1ccc(OCC(=O)NC2CCCC2)cc1 | inactive |
| COc1ccc(Cl)cc1NC(=O)CN(C)C(=O)c1ccc2n[nH]nc2c1 | inactive |
| CC(=O)c1ccc(N2CCN(C(=O)c3ccc(Cl)c(S(=O)(=O)NC4CC4)c3)CC2)c(F)c1 | inactive |
| CC(C)(C)c1csc(NC2=NS(=O)(=O)c3ccccc32)n1 | 1410 nM (active) |
| O=C(/C=C(O)/C=C/c1ccc(O)cc1)/C=C/c1ccc(O)cc1 | inactive |
| COC(=O)Cc1[nH]n(-c2nc3ccccc3s2)c(=O)c1C(C)=Nc1ccc(OC)cc1 | inactive |
| O=C(Nc1ccccc1N1CCN(C(=O)c2ccccc2)CC1)c1ccc2c(c1)OCO2 | inactive |
| O=C(CCNC(=O)c1ccccc1Cl)NCc1ccco1 | inactive |
| CC(=O)Nc1ccc(S(=O)(=O)NC(C)C(=O)OCCOc2ccc(F)cc2)cc1 (centres undefined) | inactive |
| Cc1cccc(-c2noc(-c3ccc(F)cc3)n2)c1 | 100 nM (active) |
| COc1ccc(NC(=O)CC2SC(N3CCCCC3)=NC2=O)cc1OC (centres undefined) | inactive |

From PubChem BioAssay AID485313 (National Center for Advancing Translational Sciences (NCATS), 2010)
